Laboratory results reported in PubChem BioAssay (Tox21).
Results filed as inconclusive are left out. A call without a number means that no potency is given here. Values without a mark were called inactive. Active and inactive are the calls of the source. Unless noted, calls come from the whole dose curve; as a rule, active = well fitted curve in the direction sought with a large enough effect in the repeat runs; inconclusive = weak or mixed curves; inactive = no such curve, though single readings can be large; an effect the other way counts as inactive or inconclusive.

Legend:
[1] = qHTS assay to identify aromatase inhibitors - cell viability counter screen (AID 743084);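 note: cells stimulated with testosterone during compound exposure; nearly all actives have a fitted effect of over 55% in size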
[2] = target: Aryl hydrocarbon receptor (Homo sapiens) (UniProt P35869); assay: qHTS assay to identify small molecule that activate the aryl hydrocarbon receptor (AhR) signaling pathway (AID 743085);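 note: HG2L7.5c1 human HepG2 liver cells with stably integrated DRE-driven firefly reporter; series mostly up to about 70 µM; nearly all actives have a fitted effect of over 15% in size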
Chain of Aryl hydrocarbon receptor (Homo sapiens) (P35869 whole entry, looked up): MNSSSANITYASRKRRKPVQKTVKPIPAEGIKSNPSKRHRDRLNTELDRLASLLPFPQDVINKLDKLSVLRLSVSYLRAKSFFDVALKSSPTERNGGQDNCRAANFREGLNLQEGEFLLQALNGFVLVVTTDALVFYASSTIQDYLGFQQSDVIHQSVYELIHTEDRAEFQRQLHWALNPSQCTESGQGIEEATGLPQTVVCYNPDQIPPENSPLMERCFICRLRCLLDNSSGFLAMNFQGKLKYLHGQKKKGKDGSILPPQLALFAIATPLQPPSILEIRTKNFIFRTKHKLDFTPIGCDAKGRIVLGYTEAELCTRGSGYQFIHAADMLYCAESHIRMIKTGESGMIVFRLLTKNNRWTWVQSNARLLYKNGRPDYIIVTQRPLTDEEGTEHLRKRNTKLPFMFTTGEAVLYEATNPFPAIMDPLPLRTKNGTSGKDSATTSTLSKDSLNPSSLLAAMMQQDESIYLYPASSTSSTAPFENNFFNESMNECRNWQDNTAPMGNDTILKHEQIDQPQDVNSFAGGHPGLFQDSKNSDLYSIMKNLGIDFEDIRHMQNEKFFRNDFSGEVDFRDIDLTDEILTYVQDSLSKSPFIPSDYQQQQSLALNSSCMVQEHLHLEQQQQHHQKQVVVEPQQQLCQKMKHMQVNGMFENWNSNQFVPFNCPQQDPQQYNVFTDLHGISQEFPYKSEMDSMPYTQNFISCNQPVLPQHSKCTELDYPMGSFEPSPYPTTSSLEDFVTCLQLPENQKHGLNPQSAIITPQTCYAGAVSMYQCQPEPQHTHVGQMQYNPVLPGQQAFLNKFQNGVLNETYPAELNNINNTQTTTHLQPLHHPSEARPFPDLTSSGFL
Summary of the method: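 Cell line HG2L7.5c1 (human hepatoma, 20× DRE-luc). Plated, 5 h 37C, compound/DMSO added, 24 h 37C. CellTiter-Fluor 30 min 37C → fluorescence; then ONE-Glo 30 min RT → luminescence.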

[3] = qHTS assay to identify small molecule that activate the aryl hydrocarbon receptor (AhR) signaling pathway - cell viability counter screen (AID 743086);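 note: HepG2 liver cells carrying the AhR DRE luciferase reporter; series mostly up to about 70 µM; nearly all actives have a fitted effect of over 45% in size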
Summary of the method: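 HepG2-AhR-luc (HG2L7.5c1) cells, 4000/well, treated 24 h at 37 C with compound; viability measured as CellTiter-Fluor fluorescence after 30 min in the same wells as the luciferase read.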

[4] = target: Peroxisome proliferator-activated receptor gamma (Homo sapiens) (UniProt P37231); assay: qHTS assay to identify small molecule agonists of the peroxisome proliferator-activated receptor gamma (PPARg) signaling pathway (AID 743094; active = well fitted activation curve with a large enough effect in the signal ratio in the repeat runs, not every such curve was filed as active; the % refers to the signal ratio)
Chain of Peroxisome proliferator-activated receptor gamma (Homo sapiens) (P37231 whole entry, looked up): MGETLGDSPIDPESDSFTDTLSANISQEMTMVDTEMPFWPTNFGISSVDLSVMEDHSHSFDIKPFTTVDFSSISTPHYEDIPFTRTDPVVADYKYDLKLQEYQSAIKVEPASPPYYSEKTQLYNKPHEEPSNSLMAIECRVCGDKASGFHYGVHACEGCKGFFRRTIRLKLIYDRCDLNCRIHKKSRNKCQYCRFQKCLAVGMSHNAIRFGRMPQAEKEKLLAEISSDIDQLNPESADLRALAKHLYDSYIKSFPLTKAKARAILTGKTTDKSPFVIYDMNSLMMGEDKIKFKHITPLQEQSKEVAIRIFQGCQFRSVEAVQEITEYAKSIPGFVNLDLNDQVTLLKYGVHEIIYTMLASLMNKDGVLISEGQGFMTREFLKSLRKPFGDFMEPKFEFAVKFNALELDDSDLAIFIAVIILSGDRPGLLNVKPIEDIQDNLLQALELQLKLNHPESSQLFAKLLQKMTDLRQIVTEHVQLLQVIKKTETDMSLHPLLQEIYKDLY
Summary of the method: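 Beta-lactamase FRET fluorescence was the read-out after a 1 h room-temperature substrate step, following 17 h compound treatment at 37C of HEK293H cells expressing a UAS-driven bla reporter responsive to PPARg.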

[5] = target: Peroxisome proliferator-activated receptor gamma (Homo sapiens) (UniProt P37231); assay: qHTS assay to identify small molecule antagonists of the peroxisome proliferator-activated receptor gamma (PPARg) signaling pathway (AID 743191; calls by dose curve; note: series mostly up to about 63 µM; nearly all actives have a fitted effect of over 30% in size)
Summary of the method: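 GeneBLAzer PPARg UAS-bla HEK293H cells, 5 h post-plating, exposed to compounds 17 h at 37C. LiveBLAzer B/G FRET substrate added for 1 h at room temperature; beta-lactamase reporter read by fluorescence intensity.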

[6] = qHTS assay to identify small molecule antagonists of the peroxisome proliferator-activated receptor gamma (PPARg) signaling pathway - cell viability counter screen (AID 743194); note: nearly all actives have a fitted effect of over 55% in size
Summary of the method: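 Cytotoxicity counter screen in PPARg-bla HEK293H cells, same wells as reporter assay. Compounds plus 50 nM rosiglitazone (final) for 17 h at 37 C, then viability read by CellTiter-Glo luminescence.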

[7] = qHTS assay for small molecule agonists of the antioxidant response element (ARE) signaling pathway (AID 743202; active = well fitted activation curve with a large enough effect in the signal ratio in the repeat runs, not every such curve was filed as active; the % refers to the signal ratio; note: potency is the fitted concentration of half-maximal effect)
Summary of the method: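 Agonist mode reporter screen: HepG2 cells with ARE-controlled beta-lactamase are incubated with test compounds for 16 h at 37 C, and beta-lactamase activity is measured as fluorescence of cleaved B/G FRET substrate.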

[8] = qHTS assay for small molecule agonists of the antioxidant response element (ARE) signaling pathway - cell viability counter screen (AID 743203; calls by dose curve; note: nearly all actives have a fitted effect of over 55% in size)
Summary of the method: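 HepG2 cells carrying ARE-driven beta-lactamase; 2,000 cells/well; 5 hrs plating; compound pinned from DMSO; 16 hrs 37C/5% CO2; CellTiter-Glo added; 30 min RT; luminescence.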

[9] = qHTS assay for small molecule activators of the heat shock response signaling pathway - cell viability counter screen (AID 743209); note: nearly all actives have a fitted effect of over 50% in size
Summary of the method: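 Luminescence from CellTiter-Glo, added after the beta-lactamase FRET read, gave the viability signal. Cells were HSE-bla HeLa treated with DMSO-dissolved compounds for 5 h at 37 C following overnight plating.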

[10] = qHTS assay for small molecule activators of the heat shock response signaling pathway (AID 743210; active = well fitted activation curve with a large enough effect in the signal ratio in the repeat runs, with a control signal flat, not every such curve was filed as active; the % refers to the signal ratio;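 note: HeLa cells with beta-lactamase reporter driven by heat shock elements; series mostly up to about 63 µM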)
Summary of the method: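 Quantitative high-throughput format using an engineered HeLa line in which heat shock response elements drive beta-lactamase; after 5 h with compound, cells received a B/G FRET substrate and fluorescence was read.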

[11] = qHTS assay to identify small molecule agonists of the peroxisome proliferator-activated receptor delta (PPARd) signaling pathway - cell viability counter screen (AID 743211); note: nearly all actives have a fitted effect of over 55% in size
Summary of the method: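 HEK293H PPARd-bla, 3000 cells/well; 5 h preincubation 37C/5% CO2; cpd in DMSO, 17 h 37C; B/G FRET substrate 2 h RT; CellTiter-Glo 30 min RT, luminescence.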

[12] = target: Peroxisome proliferator-activated receptor delta (Homo sapiens) (UniProt Q03181); assay: qHTS assay to identify small molecule agonists of the peroxisome proliferator-activated receptor delta (PPARd) signaling pathway (AID 743212; calls by dose curve)
Chain of Peroxisome proliferator-activated receptor delta (Homo sapiens) (Q03181 whole entry, looked up): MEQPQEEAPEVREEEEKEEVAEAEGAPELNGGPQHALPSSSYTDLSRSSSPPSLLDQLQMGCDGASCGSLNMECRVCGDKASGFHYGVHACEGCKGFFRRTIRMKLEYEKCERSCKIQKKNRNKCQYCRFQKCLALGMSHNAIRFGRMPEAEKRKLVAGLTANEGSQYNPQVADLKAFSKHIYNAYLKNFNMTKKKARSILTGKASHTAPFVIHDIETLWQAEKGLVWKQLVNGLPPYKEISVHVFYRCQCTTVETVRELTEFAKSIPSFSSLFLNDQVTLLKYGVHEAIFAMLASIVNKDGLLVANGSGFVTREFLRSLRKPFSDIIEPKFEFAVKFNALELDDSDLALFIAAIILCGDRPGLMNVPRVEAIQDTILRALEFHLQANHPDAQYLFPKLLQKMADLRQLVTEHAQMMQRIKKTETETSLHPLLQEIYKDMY
Summary of the method: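 Quantitative high-throughput agonist screen in a HEK293H beta-lactamase reporter line under UAS control. Compounds in DMSO, at 37 C. Fluorescence read after 2 h with FRET substrate at room temperature.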

[13] = qHTS assay to identify small molecule antagonists of the peroxisome proliferator-activated receptor delta (PPARd) signaling pathway - cell viability counter screen (AID 743213); note: nearly all actives have a fitted effect of over 50% in size
Summary of the method: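 Same-well viability: cells pre-incubated 5 h, dosed with compound plus 300 nM L165041, kept 17 h at 37 C, FRET substrate 2 h RT, then CellTiter-Glo 30 min RT and luminescence.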

[14] = target: Peroxisome proliferator-activated receptor delta (Homo sapiens) (UniProt Q03181); assay: qHTS assay to identify small molecule antagonists of the peroxisome proliferator-activated receptor delta (PPARd) signaling pathway (AID 743215; active = well fitted inhibition curve with a large enough effect in the signal ratio in the repeat runs, not every such curve was filed as active; the % refers to the signal ratio;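 note: cells stimulated with agonist L165041 at 300 nM final during compound exposure; series mostly up to about 62 µM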)
Summary of the method: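 Read-out is beta-lactamase FRET fluorescence, measured 2 h after substrate addition at room temperature. Beforehand, UAS-bla HEK293H cells carrying the PPARd reporter were exposed to compounds with L165041 at 300 nM final for 17 h at 37 C.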

[15] = qHTS assay to identify small molecule antagonists of the farnesoid-X-receptor (FXR) signaling pathway - cell viability counter screen (AID 743221; active = well fitted cell-killing curve with a large enough effect in the repeat runs, not every such curve was filed as active; note: nearly all actives have a fitted effect of over 50% in size)
Summary of the method: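 Luminescence from CellTiter-Glo measures cytotoxicity in GeneBLAzer FXR-UAS-bla HEK 293T cells. Cells were exposed to compounds with 50 uM chenodeoxycholic acid (final) for 16 h at 37 C, in wells also used for the reporter readout.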

[16] = target: Vitamin D3 receptor (Homo sapiens) (UniProt P11473); assay: qHTS assay to identify small molecule agonists of the vitamin D receptor (VDR) signaling pathway (AID 743222; calls by dose curve)
Chain of Vitamin D3 receptor (Homo sapiens) (P11473 whole entry, looked up): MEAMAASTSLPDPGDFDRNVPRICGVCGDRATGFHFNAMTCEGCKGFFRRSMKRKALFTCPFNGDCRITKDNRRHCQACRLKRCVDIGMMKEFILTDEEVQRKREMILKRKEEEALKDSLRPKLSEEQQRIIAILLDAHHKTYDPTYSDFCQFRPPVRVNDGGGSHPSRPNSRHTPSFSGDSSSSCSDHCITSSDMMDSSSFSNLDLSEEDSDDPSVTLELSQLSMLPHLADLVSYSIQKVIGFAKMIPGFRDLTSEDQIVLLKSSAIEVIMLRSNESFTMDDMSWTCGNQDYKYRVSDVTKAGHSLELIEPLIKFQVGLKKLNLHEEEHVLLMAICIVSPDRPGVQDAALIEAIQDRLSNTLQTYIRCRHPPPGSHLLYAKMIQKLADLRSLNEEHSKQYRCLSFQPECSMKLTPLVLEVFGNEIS
Summary of the method: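 VDR-bla cells, 2,000/well; 4 h preincubation 37C; cpd (DMSO) 16 h; LiveBLAzer B/G substrate 2 h RT; fluorescence intensity read.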

[17] = target: Vitamin D3 receptor (Homo sapiens) (UniProt P11473); assay: qHTS assay to identify small molecule antagonists of the vitamin D receptor (VDR) signaling pathway (AID 743223; active = well fitted inhibition curve with a large enough effect in the signal ratio in the repeat runs, not every such curve was filed as active; the % refers to the signal ratio)
Summary of the method: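 Antagonist mode uses 1alpha,25-dihydroxyvitamin D3 at 3 nM final as stimulus. VDR-bla cells receive compounds in DMSO, incubate 16 h at 37C, then a beta-lactamase FRET substrate for 2 h at room temperature before fluorescence measurement.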

[18] = qHTS assay to identify small molecule agonists of the farnesoid-X-receptor (FXR) signaling pathway - cell viability counter screen (AID 743218); note: nearly all actives have a fitted effect of over 45% in size
Summary of the method: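 HEK 293T FXR-bla cells; 5 h pre-incubation, 16 h compound exposure at 37 C; LiveBLAzer substrate 2 h RT, then CellTiter-Glo 30 min RT, luminescence.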

[19] = target: Bile acid receptor (Homo sapiens) (UniProt Q96RI1); assay: qHTS assay to identify small molecule antagonists of the farnesoid-X-receptor (FXR) signaling pathway (AID 743217; active = well fitted inhibition curve with a large enough effect in the signal ratio in the repeat runs, not every such curve was filed as active; the % refers to the signal ratio)
Chain of Bile acid receptor (Homo sapiens) (Q96RI1 whole entry, looked up): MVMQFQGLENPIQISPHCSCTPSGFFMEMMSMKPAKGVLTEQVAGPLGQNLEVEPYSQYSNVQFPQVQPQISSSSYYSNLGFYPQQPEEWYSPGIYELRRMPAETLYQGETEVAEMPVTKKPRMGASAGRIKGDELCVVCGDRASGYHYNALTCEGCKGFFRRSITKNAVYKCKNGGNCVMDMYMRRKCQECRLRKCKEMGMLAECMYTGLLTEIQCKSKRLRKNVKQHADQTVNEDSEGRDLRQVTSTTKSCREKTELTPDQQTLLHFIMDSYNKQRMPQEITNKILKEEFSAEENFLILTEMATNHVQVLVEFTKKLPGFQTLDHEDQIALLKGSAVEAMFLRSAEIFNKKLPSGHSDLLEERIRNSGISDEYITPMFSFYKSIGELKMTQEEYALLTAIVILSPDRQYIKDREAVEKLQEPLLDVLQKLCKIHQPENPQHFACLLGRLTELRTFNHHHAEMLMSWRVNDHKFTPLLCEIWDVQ
Summary of the method: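 HEK 293T FXR-UAS-bla, 5000 cells/well; compound + CDCA 50 uM final; 16 h, 37 °C; B/G FRET substrate 2 h RT; fluorescence.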

[20] = target: Bile acid receptor (Homo sapiens) (UniProt Q96RI1); assay: qHTS assay to identify small molecule agonists of the farnesoid-X-receptor (FXR) signaling pathway (AID 743220; active = well fitted activation curve with a large enough effect in the signal ratio in the repeat runs, not every such curve was filed as active; the % refers to the signal ratio)
Summary of the method: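 Beta-lactamase reporter under UAS control in GeneBLAzer FXR HEK 293T cells (5000/well) measured with LiveBLAzer FRET substrate after 2 h at room temperature. Compound exposure lasted 16 h at 37C.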

Row | SMILES | Potency [1] | Potency [2] | Potency [3] | outcome [4] | outcome [5] | Potency [6] | Potency [7] | outcome [8] | outcome [9] | outcome [10] | Potency [11] | outcome [12] | Potency [13] | outcome [14] | Potency [15] | outcome [16] | outcome [17] | outcome [18] | outcome [19] | outcome [20]
1 | CC(C=O)Cc1ccc(C(C)C)cc1 (configuration not stated) | inactive | inactive | inactive | inactive | inactive | inactive | inactive | inactive | inactive | inactive | inactive | inactive | inactive | inactive | inactive | inactive | inactive | – | – | –
2 | OCc1ccccn1 | inactive | inactive | inactive | inactive | inactive | inactive | 11.9 µM (active) | inactive | inactive | inactive | inactive | inactive | inactive | inactive | inactive | – | – | inactive | – | –
3 | OCCN1C[C@H](O)[C@@H](O)[C@H](O)[C@H]1CO | inactive | inactive | inactive | inactive | inactive | inactive | inactive | inactive | inactive | inactive | inactive | inactive | inactive | inactive | inactive | – | – | inactive | inactive | inactive
4 | CCCCCOC(=O)Nc1nc(=O)n([C@@H]2O[C@H](C)[C@@H](O)[C@H]2O)cc1F | inactive | inactive | inactive | inactive | inactive | inactive | inactive | inactive | inactive | inactive | inactive | inactive | inactive | – | inactive | inactive | inactive | inactive | – | –
5 | C=C(C)C(=O)NCCC[N+](C)(C)C | inactive | inactive | inactive | inactive | inactive | inactive | inactive | inactive | inactive | inactive | inactive | inactive | inactive | inactive | inactive | inactive | inactive | inactive | inactive | inactive
6 | NC(=O)c1c(Cl)cccc1Cl | inactive | inactive | inactive | inactive | inactive | inactive | inactive | inactive | inactive | inactive | inactive | inactive | inactive | inactive | inactive | inactive | inactive | inactive | inactive | inactive
7 | CSc1ccc(C=O)cc1 | inactive | inactive | inactive | inactive | inactive | inactive | inactive | inactive | inactive | inactive | inactive | inactive | inactive | inactive | inactive | inactive | inactive | inactive | – | –
8 | C=C(C)[C@@H]1CCC2=CC(=O)C[C@@H](C)[C@]2(C)C1 | inactive | inactive | inactive | inactive | inactive | inactive | inactive | inactive | inactive | inactive | inactive | inactive | inactive | inactive | inactive | – | – | inactive | – | –
